Drawing on PubChem BioAssay (NCI), this text covers growth inhibition for 10 molecules.

About 79,000 compounds went through this panel and 15% of them were active in at least one assay; those are over-represented in the sample as a whole. Unmarked numbers belong to inactive results. Active and inactive are the calls of the source. Rule as the data show it: active = growth inhibition above about 70%; inactive = the rest.

The nature of test [1]: NCI Yeast Anticancer Drug Screen. Data for the rad50 strain (AID 155).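 Also: 0% = growth of vehicle-only cultures of the same strain.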 The following applies: S. cerevisiae rad50 strain growth inhibition, active compounds read high. The procedure, abridged:
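Yeast carrying a defined DNA repair defect were exposed to test compounds, and growth was compared with vehicle-treated controls to give percent inhibition.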

Test [2] is described as follows: NCI Yeast Anticancer Drug Screen. Data for the mec2-1 strain (AID 157). The following applies: S. cerevisiae mec2-1 strain, active compounds read high. The procedure, abridged: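 Cells of the genetically defined mec2-1 yeast strain are incubated with test compound. Inhibition of growth is calculated against vehicle-treated controls.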
A short description of test [3]: NCI Yeast Anticancer Drug Screen. Data for the sgs1 mgt1 strain (AID 161).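 Also: 0% = growth of cultures given vehicle only.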 The following applies: S. cerevisiae sgs1 mgt1 strain, active compounds read high. The procedure, abridged:
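Test agents were incubated with a DNA-repair-mutant yeast strain. Growth was then read and compared against vehicle-treated controls.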

A short description of test [4]: NCI Yeast Anticancer Drug Screen. Data for the cln2 rad14 strain (AID 165).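 Also: 0% = growth equal to vehicle treated cultures.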 The following applies: S. cerevisiae cln2 rad14 strain, active compounds read high. The method in brief: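 The screen exposed genetically defined yeast (cln2 rad14) to test compounds and scored growth inhibition relative to vehicle-treated controls.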
The nature of test [5]: NCI Yeast Anticancer Drug Screen. Data for the bub3 strain (AID 167). The conditions noted are these: S. cerevisiae bub3 mutant strain, active compounds read high. The procedure, abridged:
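Compounds were applied to a genetically altered yeast strain carrying a cell-cycle control defect. Growth inhibition was scored against vehicle-treated controls.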

Test [6] is described as follows: NCI Yeast Anticancer Drug Screen. Data for the mlh1 rad18 strain (AID 175). The conditions noted are these: S. cerevisiae mlh1 rad18 strain growth inhibition, active compounds read high. The method in brief: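 Compound-treated yeast growth, normalised to vehicle controls. Strain bears defined DNA repair mutations.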
Setting [7] is: at 5.0 µM (retest, dose inferred, filed as 0.5).
The mark [8] stands for this setting: at 50.0 µM (retest, dose inferred, filed as 5.0).

For the molecule `CCC1CCC2=C(C1)C(=O)c1ccccc1C2=O` (stereo not given), the growth inhibition in test [1] (setting [7]) was 6%; in test [1] (setting [8]) it was 91% (active); in test [1] (at 50.0 µM), 3.4%; in test [2] (setting [7]) it was 7%; in test [2] (setting [8]), 92% (active); in test [2] (at 50.0 µM), 49.5%. The growth inhibition in test [3] (setting [7]) was 11%; in test [3] (setting [8]) it was 96% (active); in test [3] (at 50.0 µM), 45%; in test [4] (setting [7]) it was 11%; in test [4] (setting [8]), 71% (active); in test [4] (at 50.0 µM), 49.3%. The growth inhibition in test [5] (setting [7]) was 9%; in test [5] (setting [8]), 94% (active); in test [5] (at 50.0 µM) it was 95.9% (active); in test [6] (setting [7]), 6%; in test [6] (setting [8]), 97% (active); in test [6] (at 50.0 µM), 51.5%.

In the case of `O=C(CC(C[N+](=O)[O-])c1ccc2c(c1)OCO2)c1ccccc1` (stereo not given), the growth inhibition is 0% in test [1] (setting [7]); -3% in test [1] (setting [8]); -12.5% in test [1] (at 50.0 µM); 9% in test [2] (setting [7]); 17% in test [2] (setting [8]); 17.1% in test [2] (at 50.0 µM). In addition, the growth inhibition is -1% in test [3] (setting [7]); -50% in test [3] (setting [8]); 33.9% in test [3] (at 50.0 µM); 4% in test [4] (setting [7]); 16% in test [4] (setting [8]); 4.65% in test [4] (at 50.0 µM). Besides, the growth inhibition in test [5] (setting [7]) is 18%; in test [5] (setting [8]) it was 45%; in test [5] (at 50.0 µM) it was 88.2% (active); in test [6] (setting [7]), -4%; in test [6] (setting [8]) it was 9%; in test [6] (at 50.0 µM), 45.1%.

Turning to `O=S(=O)(CCCCl)SCCCCl`, the growth inhibition in test [1] (setting [7]) was 11%; in test [1] (setting [8]), 99% (active); in test [1] (at 50.0 µM) it was 99.4% (active); in test [2] (setting [7]) it was 15%; in test [2] (setting [8]) it was 99% (active); in test [2] (at 50.0 µM), 99.5% (active). Also, the growth inhibition in test [3] (setting [7]) was 18%; in test [3] (setting [8]), 100% (active); in test [3] (at 50.0 µM) it was 99.5% (active); in test [4] (setting [7]), 23%; in test [4] (setting [8]) it was 99% (active); in test [4] (at 50.0 µM), 99.7% (active). Also, the growth inhibition in test [5] (setting [7]) is 22%; in test [5] (setting [8]), 100% (active); in test [5] (at 50.0 µM), 99.7% (active); in test [6] (setting [7]), 19%; in test [6] (setting [8]) it was 99% (active); in test [6] (at 50.0 µM), 99.5% (active).

Take `CCOC1=C(c2ccccc2)Sc2ccc(C)cc2C1c1ccc(C)cc1` (stereo not given): the growth inhibition in test [1] (setting [7]) is 15%; in test [1] (setting [8]) it was 35%; in test [1] (at 50.0 µM) it was 60.2%; in test [2] (setting [7]), 0%; in test [2] (setting [8]), 76% (active); in test [2] (at 50.0 µM) it was 78.2% (active). Moreover, the growth inhibition in test [3] (setting [7]) was 10%; in test [3] (setting [8]), 81% (active); in test [3] (at 50.0 µM) it was 95.3% (active); in test [4] (setting [7]) it was -4%; in test [4] (setting [8]), 51%; in test [4] (at 50.0 µM) it was 13.1%. The growth inhibition in test [5] (setting [7]) is -3%; in test [5] (setting [8]), 61%; in test [5] (at 50.0 µM), 90% (active); in test [6] (setting [7]), -2%; in test [6] (setting [8]) it was 81% (active); in test [6] (at 50.0 µM) it was 82.9% (active).

As for `COc1ccc(/C=N/NC(=O)c2ccco2)cc1OC`, the growth inhibition in test [1] (setting [7]) is -5%; in test [1] (setting [8]), 0%; in test [1] (at 50.0 µM) it was 63.5%; in test [2] (setting [7]), -5%; in test [2] (setting [8]) it was -15%; in test [2] (at 50.0 µM) it was 73.2% (active). The growth inhibition was -3% in test [3] (setting [7]); 5% in test [3] (setting [8]); 23.8% in test [3] (at 50.0 µM); -21% in test [4] (setting [7]); -20% in test [4] (setting [8]); 19.1% in test [4] (at 50.0 µM). Moreover, the growth inhibition is -7% in test [5] (setting [7]); -13% in test [5] (setting [8]); 56.2% in test [5] (at 50.0 µM); -6% in test [6] (setting [7]); -14% in test [6] (setting [8]); 35.8% in test [6] (at 50.0 µM).

With `CS[C@H]1CC[C@H]2[C@@H]3CCc4cc(O)ccc4[C@H]3CC[C@]12C`, the growth inhibition is 0% in test [1] (setting [7]); 73% (active) in test [1] (setting [8]); 71.6% (active) in test [1] (at 50.0 µM); 2% in test [2] (setting [7]); 66% in test [2] (setting [8]); 61.8% in test [2] (at 50.0 µM). The growth inhibition in test [3] (setting [7]) was 0%; in test [3] (setting [8]), 71% (active); in test [3] (at 50.0 µM), 63.4%; in test [4] (setting [7]), 7%; in test [4] (setting [8]), 85% (active); in test [4] (at 50.0 µM), 87.6% (active). For the same molecule, the growth inhibition in test [5] (setting [7]) was 12%; in test [5] (setting [8]), 81% (active); in test [5] (at 50.0 µM), 82.8% (active); in test [6] (setting [7]), -8%; in test [6] (setting [8]), 75% (active); in test [6] (at 50.0 µM), 85.8% (active).

Take `COc1ccc(-c2ccccc2)cc1SCCC(=O)O`: the growth inhibition was 3% in test [1] (setting [7]); 15% in test [1] (setting [8]); 79.7% (active) in test [1] (at 50.0 µM); -1% in test [2] (setting [7]); 21% in test [2] (setting [8]); 70.5% (active) in test [2] (at 50.0 µM). The growth inhibition in test [3] (setting [7]) is 4%; in test [3] (setting [8]), 32%; in test [3] (at 50.0 µM), 48.3%; in test [4] (setting [7]), -7%; in test [4] (setting [8]), 17%; in test [4] (at 50.0 µM), 77.7% (active). Moreover, the growth inhibition in test [5] (setting [7]) is 0%; in test [5] (setting [8]), 10%; in test [5] (at 50.0 µM), 65.2%; in test [6] (setting [7]) it was -2%; in test [6] (setting [8]) it was 20%; in test [6] (at 50.0 µM), 87% (active).

In the case of `CCOC(=O)Nc1c(F)cc(F)cc1F`, the growth inhibition is 0% in test [1] (setting [7]); 0% in test [1] (setting [8]); 8.65% in test [1] (at 50.0 µM); -32% in test [2] (setting [7]); 1% in test [2] (setting [8]); 5.6% in test [2] (at 50.0 µM). The growth inhibition was 1% in test [3] (setting [7]); -1% in test [3] (setting [8]); -7.55% in test [3] (at 50.0 µM); -2% in test [4] (setting [7]); -4% in test [4] (setting [8]); 45.2% in test [4] (at 50.0 µM). Also, the growth inhibition is -5% in test [5] (setting [7]); -2% in test [5] (setting [8]); 4.25% in test [5] (at 50.0 µM); 2% in test [6] (setting [7]); 0% in test [6] (setting [8]); -0.05% in test [6] (at 50.0 µM).

Turning to `Cn1sc2ccccc2c1=S`, the growth inhibition in test [1] (setting [7]) was -112%; in test [1] (setting [8]), 98% (active); in test [1] (at 50.0 µM) it was 99.6% (active); in test [2] (setting [7]), -39%; in test [2] (setting [8]), 99% (active); in test [2] (at 50.0 µM) it was 99.8% (active). Also, the growth inhibition in test [3] (setting [7]) is -47%; in test [3] (setting [8]), 99% (active); in test [3] (at 50.0 µM), 99.7% (active); in test [4] (setting [7]) it was -78%; in test [4] (setting [8]), 98% (active); in test [4] (at 50.0 µM), 99.5% (active). The growth inhibition in test [5] (setting [7]) is -49%; in test [5] (setting [8]), 98% (active); in test [5] (at 50.0 µM), 99.5% (active); in test [6] (setting [7]), -95%; in test [6] (setting [8]), 98% (active); in test [6] (at 50.0 µM) it was 99.7% (active).

For `CCSC(=Nc1nc2ccc(NC(C)=O)cc2s1)SCC`, the growth inhibition in test [1] (setting [7]) is 5%; in test [1] (setting [8]), 96% (active); in test [1] (at 50.0 µM), 97.2% (active); in test [2] (setting [7]), -3%; in test [2] (setting [8]) it was 97% (active); in test [2] (at 50.0 µM), 98% (active). Further, the growth inhibition is -1% in test [3] (setting [7]); 97% (active) in test [3] (setting [8]); 98.5% (active) in test [3] (at 50.0 µM); -3% in test [4] (setting [7]); 83% (active) in test [4] (setting [8]); 96.5% (active) in test [4] (at 50.0 µM). Also, the growth inhibition in test [5] (setting [7]) is -2%; in test [5] (setting [8]), 94% (active); in test [5] (at 50.0 µM), 96% (active); in test [6] (setting [7]), -2%; in test [6] (setting [8]) it was 96% (active); in test [6] (at 50.0 µM) it was 97.5% (active).
